PubChem BioAssay AID1159580 (chemical genetic matrix, 2015)
Values joined by “and” are separate entries in the source; they are usually repeats but may differ in a detail not shown here. Equal values may be shown once. Out of some 5,500 compounds screened, about 2,000 (36%) were called active. Another 18% or so got no clear call; they are omitted. Cut-off read from the data, not from the text of the source: active = normalized growth mostly below about 0.91 (no sharp cut-off); inconclusive = no clear call, values can overlap the other calls; inactive = mostly above about 0.92. The list shows a part of the results.

Experiment: chemical genetic growth profiling, strain panel (AID 1159580);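 note: tested at 20 µM; growth read once vehicle control cultures reached saturation at 30 °C; 1 = growth at the plate median or of vehicle wells; lower values mean less growth of the strain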
Settings: S. cerevisiae deletion strains, growth OD

Measured: normalized growth

CC(N)CCCC(C)(C)O (centres undefined)
inactive: locus YAL013W, strain DEP1, active compounds read low 0.998 | locus YAL021C, strain ccr4, active compounds read low 0.973 | locus YAL026C, strain drs2, active compounds read low 0.993 | locus YAL030W, strain snc1, active compounds read low 0.989 | locus YBL061C, strain skt5, active compounds read low 0.98 | locus YBR009C, strain hhf1, active compounds read low 1.01 | locus YBR021W, strain FUR4, active compounds read low 1.02 | locus YBR023C, strain chs3, active compounds read low 0.98 | locus YBR171W, strain sec66, active compounds read low 0.964 | locus YBR229C, strain ROT2, active compounds read low 1.01 | locus YBR231C, strain swc5, active compounds read low 0.976 | locus YBR279W, strain paf1, active compounds read low 0.984 | locus YCL011C, strain gbp2, active compounds read low 0.969 | locus YCL016C, strain dcc1, active compounds read low 0.989 | locus YCL029C, strain bik1, active compounds read low 1 | locus YCL061C, strain MRC1, active compounds read low 0.971 | locus YCL069W, strain vba3, active compounds read low 0.979 | locus YCR088W, strain abp1, active compounds read low 0.973 | locus YDL005C, strain med2, active compounds read low 0.983 | locus YDL035C, strain GPR1, active compounds read low 1.02 | locus YDL040C, strain nat1, active compounds read low 0.984 | locus YDL074C, strain BRE1, active compounds read low 0.979 | locus YDL101C, strain DUN1, active compounds read low 0.994 | locus YDL134C, strain PPH21, active compounds read low 1.02 | locus YDL185W, strain tfp1, active compounds read low 1.01 | locus YDL192W, strain arf1, active compounds read low 1.01 | locus YDR001C, strain nth1, active compounds read low 0.973 | locus YDR069C, strain doa4, active compounds read low 0.981 | locus YDR101C, strain arx1, active compounds read low 0.976 | locus YDR137W, strain rgp1, active compounds read low 1.01 | locus YDR159W, strain sac3, active compounds read low 0.975 | locus YDR162C, strain NBP2, active compounds read low 1.01 | locus YDR195W, strain ref2 0.904 | locus YDR297W, strain sur2, active compounds read low 0.975 | locus YDR318W, strain mcm21, active compounds read low 1.01 | locus YDR334W, strain swr1, active compounds read low 0.93 | locus YDR335W, strain msn5, active compounds read low 0.985 | locus YDR388W, active compounds read low 1.01 | locus YDR392W, strain spt3, active compounds read low 0.905 | locus YDR502C, strain sam2, active compounds read low 0.996 | locus YEL003W, strain gim4, active compounds read low 0.97 | locus YEL037C, strain rad23, active compounds read low 0.977 | locus YEL061C, strain CIN8 (second series), active compounds read low 0.977 | locus YEL061C, strain CIN8, active compounds read low 0.994 | locus YER015W, strain faa2, active compounds read low 0.982 | locus YER016W, strain bim1, active compounds read low 0.98 | locus YER110C, active compounds read low 1.02 | locus YER111C, strain swi4, active compounds read low 0.987 | locus YER155C, strain BEM2 (second series), active compounds read low 0.972 | locus YER155C, strain BEM2, active compounds read low 1 | locus YER167W, strain BCK2, active compounds read low 1.01 | locus YFR010W, strain ubp6, active compounds read low 0.978 | locus YGL078C, strain dbp3, active compounds read low 1.01 | locus YGL086W, strain mad1, active compounds read low 0.998 | locus YGL167C, strain pmr1, active compounds read low 0.979 | locus YGL173C, strain kem1, active compounds read low 0.983 | locus YGL227W, strain vid30, active compounds read low 0.981 | locus YGL240W, strain doc1, active compounds read low 0.979 | locus YGL248W, strain PDE1, active compounds read low 1 | locus YGL253W, strain hxk2, active compounds read low 0.977 | locus YGR135W, strain pre9, active compounds read low 1.04 | locus YGR229C, strain SMI1, active compounds read low 0.99 | locus YGR252W, strain gcn5, active compounds read low 1.01 | locus YHR013C, strain ard1, active compounds read low 0.959 | locus YHR027C, strain rpn1, active compounds read low 0.969 | locus YHR030C, strain SLT2, active compounds read low 1.01 and 1.08 | locus YHR079C, strain IRE1 (second series), active compounds read low 1.01 | locus YHR079C, strain IRE1, active compounds read low 1.08 | locus YHR094C, strain hxt1, active compounds read low 1 | locus YHR129C, strain ARP1, active compounds read low 1.01 | locus YHR142W, strain chs7, active compounds read low 0.954 | locus YHR200W, strain rpn10, active compounds read low 1.01 | locus YIL066C, strain RNR3, active compounds read low 0.998 | locus YIL073C, strain SPO22, active compounds read low 1.05 | locus YIL125W, strain kgd1, active compounds read low 1 | locus YIR030C, strain dcg1, active compounds read low 1.01 | locus YJL092W, strain hpr5, active compounds read low 0.966 | locus YJL095W, strain BCK1 (second series), active compounds read low 0.977 | locus YJL095W, strain BCK1, active compounds read low 0.972 and 1.1 | locus YJL115W, strain asf1, active compounds read low 0.939 | locus YJL129C, strain trk1, active compounds read low 0.975 | locus YJL134W, strain LCB3, active compounds read low 1.01 | locus YJL154C, strain vps35, active compounds read low 0.978 | locus YJL164C, strain tpk1, active compounds read low 1.01 | locus YJL166W, strain qcr8, active compounds read low 0.987 | locus YJL168C, strain set2, active compounds read low 0.997 | locus YJL187C, strain SWE1 (second series), active compounds read low 0.974 | locus YJL187C, strain SWE1, active compounds read low 0.994 | locus YJR043C, strain POL32, active compounds read low 0.989
